Screening results: PubChem, several laboratories
ADAM10 inh: human ADAM10 inhibitors, primary screen, biochemical, QFRET, HTS. Disintegrin and metalloproteinase domain-containing protein 10 (Homo sapiens), O14672. recombinant ADAM10, EDANS/DABCYL FRET peptide cleavage, 3 h. inhibition, % at 7 µM. AID 720582, 2013. 370,000 tested, 0.62% active;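 active = inhibition above a per-campaign cutoff equal to the mean of compounds falling between control-based bounds plus 3 SD, cut at about 20% in these data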
FAS TE block: FAS thioesterase domain inhibitors, primary screen, biochemical, fluorescence intensity, uHTS; Fatty acid synthase (Homo sapiens), P49327; recombinant FAS-TE, OMFH fluorogenic substrate, fluorescence endpoint; inhibition, % at 15 µM; 360,000 tested, 0.67% active;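 active = compounds whose normalised, plate-corrected inhibition of enzyme fluorescence in the single-dose primary screen is 50% or more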
NR3A LBD binder: binders of NR3A ligand-binding domain, primary screen, biophysical, differential scanning fluorimetry, uHTS | Glutamate receptor ionotropic, NMDA 3A (GRIN3A) ligand-binding domain | NR3A LBD differential scanning fluorimetry, Tm shift; 0% = protein alone, 100% = glycine-bound protein | Tm shift relative to glycine control, % at 25 µM | 340,000 tested, 2.5% active | AID 1259313, 2017;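 active = melting temperature shift of at least 10% of the positive control shift, at one fixed dose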
ADAM17 inh: ADAM17 inhibitors, primary screen, biochemical, QFRET. AID 720648, 2013. 370,000 tested, 0.83% active. recombinant ADAM17, EDANS/DABCYL FRET peptide cleavage. Disintegrin and metalloproteinase domain-containing protein 17 (Homo sapiens), P78536. inhibition, % at 6.95 µM;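 active = inhibition above the mean of compounds lying between control limits plus 3 SD, set per campaign, cut at about 8.5% in these data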
Target sequence (P78536 215-824 limits assumed): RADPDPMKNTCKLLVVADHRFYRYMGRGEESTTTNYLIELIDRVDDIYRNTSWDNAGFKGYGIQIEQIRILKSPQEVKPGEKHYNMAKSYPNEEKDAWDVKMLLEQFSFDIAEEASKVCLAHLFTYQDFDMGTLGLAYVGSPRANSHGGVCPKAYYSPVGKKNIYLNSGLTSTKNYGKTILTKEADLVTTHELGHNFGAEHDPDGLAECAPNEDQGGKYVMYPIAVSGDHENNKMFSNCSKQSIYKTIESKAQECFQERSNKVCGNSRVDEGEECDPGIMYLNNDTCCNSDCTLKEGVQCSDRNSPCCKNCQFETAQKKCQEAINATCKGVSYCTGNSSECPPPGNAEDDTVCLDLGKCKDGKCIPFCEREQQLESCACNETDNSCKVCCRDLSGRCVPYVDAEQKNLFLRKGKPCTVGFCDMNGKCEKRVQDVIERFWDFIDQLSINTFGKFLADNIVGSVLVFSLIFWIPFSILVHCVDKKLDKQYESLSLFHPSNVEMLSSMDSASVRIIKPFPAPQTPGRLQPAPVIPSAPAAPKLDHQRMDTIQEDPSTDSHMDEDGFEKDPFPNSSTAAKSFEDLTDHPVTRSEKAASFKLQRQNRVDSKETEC
KLK7 zymogen act: proKLK7 zymogen activators, primary screen, biochemical, fluorescence intensity; purified proKLK7, EDANS-DABCYL substrate fluorescence; 100% is mature enzyme control, 0% vehicle; activation, % at 7 µM; 370,000 tested, 0.9% active; AID 652039, 2013;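 active = activation above the mean of all tested compounds plus 3 SD, computed per campaign excluding outliers beyond control limits, cut at about 13% in these data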
Large screens that a line does not name were inactive. Sampled rows, rich in hits. Any-hit rate of the full collection: about 4.6%.

CCOc1ccc(NC(=O)c2cn(-c3ccc(OCC)cc3)c(=O)c3cc(OC)c(OC)cc23)cc1	none
COC(=O)c1ccc(-c2ccc3c(c2)[C@]2(CCC[C@@H](O)[C@@H]2NC(=O)CCc2ccccc2)C(=O)N3Cc2ccccc2)cc1	none (no result: FAS TE block, NR3A LBD binder)
O=C(c1ccc2c(c1)OCO2)N1CCC2(CC1)Oc1ccc(F)cc1C(=O)C21CC(c2ccc(Cl)cc2)=NO1 (centres undefined)	none
C=CCC[C@@H](Cc1ccc(F)cc1)C(=O)OC[C@H](Cc1c[nH]c2ccccc12)NC(=O)[C@@H](CC=C)CC(=O)N[C@@H](CO)Cc1ccccc1	none
O=C(Nc1ccc(S(=O)(=O)Nc2cnc3ccccc3n2)cc1)c1cccc(OC(F)F)c1	NR3A LBD binder 11
Cc1ccccc1NC(=O)c1cccc2c1-c1ccccc1C2=O	none (no result: FAS TE block, NR3A LBD binder)
N#CCC[C@H]1CC[C@]2(CCCN(S(=O)(=O)c3ccccc3)C2)O1	none (no result: FAS TE block, NR3A LBD binder)
Cc1ccc(-n2ccc(=O)c(C(=O)Nc3ccc(S(=O)(=O)N4CCOCC4)cc3)n2)cc1	NR3A LBD binder 12
COc1ccc(C)cc1NC(=O)Nc1ccc2c(c1)CCC2	NR3A LBD binder 11
COc1ccc(-c2cc(C(=O)Nc3cc(OC)cc(C(=O)Nc4cccc(C(F)(F)F)c4)c3)[nH]n2)cc1	NR3A LBD binder 29
CCOc1nc(-c2ccccc2)c2cc(C)ccc2n1	none
Cc1ccc(-c2cc(C(=O)Nc3ccc(S(=O)(=O)Nc4ncccn4)cc3)c3ccccc3n2)cc1	none
CCn1c(O)c(/C=C2\C=NN=C2c2ccc(C)cc2)sc1=S	NR3A LBD binder 12
CC(COc1ccc(F)cc1)CN1CCC(C(O)(c2ccccc2)c2ccccc2)CC1 (centres undefined)	none (no result: FAS TE block, NR3A LBD binder)
Cc1ccc(C(=O)N2CCN(c3ccc(NC(=O)c4cc(C)cc(C)c4)cc3)CC2)cc1	NR3A LBD binder 13
O=C(/C=C/c1ccccc1)NC(NC(=S)Nc1cc(Cl)ccc1Cl)C(Cl)(Cl)Cl (centres undefined)	NR3A LBD binder 30
Cc1nc2ccc(NC(=O)COc3ccccc3C)cc2s1	NR3A LBD binder 32
Cc1ccc(OC(F)F)c(NC(=O)Nc2cccc(C(F)(F)F)c2)c1	NR3A LBD binder 29 (no result: ADAM10 inh, ADAM17 inh, KLK7 zymogen act)
N#Cc1c(C(F)(F)F)cc(-c2ccccc2)[nH]c1=O	KLK7 zymogen act 25
CCOC(=O)[C@@]12CCCC=C1N(CCc1ccc(Cl)cc1)C(=O)[C@H]2CC(=O)N1CCCCC1	none (no result: FAS TE block, NR3A LBD binder)
COc1ccc(O)c(/C=N/NC(=O)c2ccc(OCc3cccc(Br)c3)cc2)c1	NR3A LBD binder 27.4
COc1ccc(NC(=S)/N=C(\N)Nc2nc(C)c3ccc(C)cc3n2)cc1	none
Cc1ccc(NC(=O)CCS(=O)(=O)c2ccccc2)c(C)c1	none (no result: FAS TE block, NR3A LBD binder)
O=C(/C=C/c1ccc2c(c1)OCCCO2)c1ccc2ccccc2c1O	NR3A LBD binder 32
CN1C2=N[C@H](c3cccc(C(F)(F)F)c3)CC(=O)N2/C(=C\c2ccccc2)[C@H]1c1ccccc1	none (no result: FAS TE block, NR3A LBD binder, KLK7 zymogen act)
COc1ccc(C2c3c(-c4ccccc4O)n[nH]c3C(=O)N2Cc2ccco2)cc1OC (centres undefined)	none
Cc1c(/C=N/NC(=O)c2ccccc2O)c2ccccn2c1C(=O)c1ccc(F)cc1	NR3A LBD binder 14
Nc1cc(-c2ccc(Br)cc2)nc2cc(-c3ccccc3)nn12	NR3A LBD binder 34
O=C1/C(=C/c2ccc(O)c(O)c2)SC(=S)N1Nc1ccccc1	NR3A LBD binder 16 (no result: ADAM10 inh, ADAM17 inh, KLK7 zymogen act)
O=C(Nc1ccc2nn(-c3ccccc3)nc2c1)c1ccc(Br)o1	NR3A LBD binder 19
CC(=O)Nc1sc(N/N=C\c2cccc(Cl)c2)nc1-c1cccs1	NR3A LBD binder 14
Cn1c(SC/C=C/c2ccccc2)nnc1-c1ccco1	NR3A LBD binder 12
O=C1C2C3c4ccccc4C(c4ccccc43)[C@@H]2C(=O)N1c1nc(-c2ccccc2)cs1 (some centres undefined)	FAS TE block 52
NC(=O)c1ccc(NC(=O)c2cnc3ccccc3n2)cc1	NR3A LBD binder 16
Cc1ccc2nc(-c3ccc(NC(=S)NCC(C)(C)CN(C)C)cc3)sc2c1	none
Oc1ccc2[nH]cc(-c3cccs3)c2c1-c1ccccc1	none (no result: FAS TE block, NR3A LBD binder)
CN1/C(=C\C(=O)Nc2ccc(Br)cc2)C(C)(C)c2ccccc21	NR3A LBD binder 19
Cc1cccc(NC(=S)NNc2cccc(Cl)c2)c1	none
CSc1ccc(OCC(=O)Nc2ccc(N3CCOCC3)c(Cl)c2)cc1	none
CCCCn1c(NCc2ccccc2O)nc2ccccc21	none
CN1CCC(CNC(=O)Nc2csc3ccccc23)CC1	none
COc1cccc(C(=O)COc2ccc(NC(=O)c3ccccc3)cc2)c1	NR3A LBD binder 10.5
COc1ccc(NC(=O)COc2cccc(-n3cnnn3)c2)cc1	NR3A LBD binder 15.1
CCOc1ccccc1NC(=O)c1cc(C(=O)c2cc(Br)ccc2O)coc1=N	NR3A LBD binder 25
COc1ccc(Cl)cc1C(=O)O/N=C(\N)c1ccc(Cl)cc1	NR3A LBD binder 20
COC(=O)c1ccc(COC(=O)C(CCSC)NC(=O)COc2ccccc2)cc1 (centres undefined)	NR3A LBD binder 22
Cc1nn(-c2ccccc2)c(/N=C/c2ccc(O)cc2)c1-c1ccccc1	NR3A LBD binder 26
Brc1ccc(Nc2nc(-c3cccnc3)cs2)cc1	NR3A LBD binder 21.4
COc1cc(C(=O)NC(=S)Nc2ccc(NC(=O)c3ccco3)cc2)cc(OC)c1OC	NR3A LBD binder 21.9
CCOc1ccc(-c2cccc(NS(=O)(=O)c3ccccc3[N+](=O)[O-])c2)nn1	none
O=C(Nc1ccc(Cl)cc1)OCc1ccccn1	NR3A LBD binder 22
O=C(COc1ccc(Cl)cc1Cl)Nc1ccccc1NS(=O)(=O)c1cccs1	none
Oc1ccc(C[C@H]2CNC(=S)N2CC2CCCN2C[C@H](Cc2ccccc2)N2C[C@H](Cc3ccc(O)cc3)N(CC3CCCCCC3)C2=S)cc1 (some centres undefined)	NR3A LBD binder 33
COc1cnn(-c2ccc(Br)cc2)c(=O)c1SCc1ccccc1	NR3A LBD binder 15
O=C(CC1NC(=O)NC1=O)Nc1ccc(Cl)cc1 (centres undefined)	none
O=C(Cn1cc(/C=N/NC(=O)c2ccccc2Br)c2ccccc21)Nc1ccc(F)cc1	NR3A LBD binder 10
Cc1nc(N2CCN(C(=O)COc3ccccc3C)CC2)c2c3c(sc2n1)CCCC3	none (no result: FAS TE block, NR3A LBD binder, KLK7 zymogen act)
CCCCCCCCN1C(=O)[C@@H](CC(=O)N2CCCC2)C[C@@]2(C(=O)OC)C1=C[C@H](COCc1ccccc1)O[C@@H]2C	none (no result: FAS TE block, NR3A LBD binder)
Cc1ccc2c(c1)-c1c(cnn1CC(=O)NCCc1cccc(F)c1)CO2	none (no result: FAS TE block, NR3A LBD binder)
CC(=O)Nc1ccc(Nc2nc(-c3c(C)nc4ccccn34)cs2)cc1	NR3A LBD binder 13.5
O=C(Nc1ccccc1)C1CCCCN1S(=O)(=O)c1ccccc1 (centres undefined)	none
Cc1ccc(NC(=O)Nn2cnnc2)cc1Cl	none
O=C(Nc1ccc(F)cc1)Nc1ccccc1NS(=O)(=O)c1cccs1	NR3A LBD binder 30
Cc1[nH]c2ccccc2c1/C=N/NC(=O)c1ccc(N)cc1	NR3A LBD binder 11
N=C1/C(=C\c2ccc(-c3cc(Cl)cc(Cl)c3)o2)C(=O)N=C2SC=C(c3ccccc3)N12	NR3A LBD binder 24
COc1ccc(/C=N/NS(=O)(=O)c2ccc(C)cc2)cc1OC(=O)c1ccccc1	NR3A LBD binder 10
